Records with an inconclusive call do not appear. Unmarked numbers belong to inactive results. The source made the active and inactive calls. Calls follow the shape of the dose curve; as a rule, active = well fitted cell-killing curve with a large enough effect in the repeat runs; inconclusive = weak or mixed curves, or effect the other way; inactive = no such curve, though single readings can be large or run the other way.
% is scaled to controls: 0 for no effect and ±100 for the full control effect.
Also: nearly all actives have a fitted effect of over 50% in size.

A short description of the first assay: qHTS assay to identify small molecule agonists of the vitamin D receptor (VDR) signaling pathway - cell viability counter screen (AID 743224). The settings on record: VDR-bla HEK293T viability, CellTiter-Glo luminescence, 16 h; series mostly up to 62.6 µM; activity change, negative = cytotoxicity: at the top concentration. Put shortly: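 Plated VDR-bla cells (4 h, 37C) received compound, incubated 16 h, then LiveBLAzer substrate 2 h RT; CellTiter-Glo added afterwards, luminescence read at 30 min.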
As to `Oc1ccc(Cl)cc1C1CCCC1`, the “activity change, negative = cytotoxicity” value was -17.4%.
Regarding `CC(=O)[C@]1(O)Cc2c(O)c3c(c(O)c2[C@@H](O[C@H]2C[C@H](N)[C@H](O)[C@H](C)O2)C1)C(=O)c1ccccc1C3=O`, the “activity change, negative = cytotoxicity” value is -7.23%.
Regarding `COc1c(Br)cc(Br)c(C)c1Br`, the “activity change, negative = cytotoxicity” value was -5.3%.

The next assay is described as follows: qHTS assay to identify small molecule antagonists of the vitamin D receptor (VDR) signaling pathway - cell viability counter screen (AID 743225). Also: potency is read from the fitted curve at half-maximal effect. The settings on record: VDR-bla HEK293T viability, CellTiter-Glo luminescence, 16 h; series mostly up to 61 µM; viability change, negative = cytotoxic: at the top concentration. Put shortly: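 Same-well multiplex: following 16 h treatment of HEK 293T cells carrying a UAS-driven beta-lactamase reporter with compound and agonist (3 nM final), and a 2 h FRET substrate step, CellTiter-Glo was added and luminescence read after 30 min.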
In general terms: qHTS replaces the single test concentration by a dilution series.
Consider `N#Cc1nc(Cl)c(Cl)c(Cl)c1Cl`, for which the Potency was 19.5 µM (active).
Consider `Clc1nc(C(Cl)(Cl)Cl)c(Cl)c(Cl)c1Cl`, for which the “viability change, negative = cytotoxic” value is -26.2%.
Consider `CN1CCN(CCCN2c3ccccc3Sc3ccc(C(F)(F)F)cc32)CC1`, for which the Potency was 23.9 µM (active).
With `Cc1ccc(Cl)c(N)c1Cl`, the “viability change, negative = cytotoxic” value is 16.8%.
Turning to `SC1CCCCC1`, the “viability change, negative = cytotoxic” value was -9.51% [at 78.8 µM].
As for `COc1cc([C@@H]2c3cc4c(cc3[C@@H](O[C@@H]3O[C@@H]5CO[C@@H](C)O[C@H]5[C@H](O)[C@H]3O)[C@H]3COC(=O)[C@H]23)OCO4)cc(OC)c1O`, the “viability change, negative = cytotoxic” value is -3.19%.
As for `O=C1CCC/C=C\CCCCCCCCCC1`, the “viability change, negative = cytotoxic” value is -11.2%.
As for `CN1CCN(c2ccccc2/C=C2\SCCN(c3ccc(Cl)c(Cl)c3)C2=O)CC1`, the Potency was 43.6 µM (active).
For the compound `CCCCCCCCOC(=O)c1cc(O)c(O)c(O)c1`, the Potency was 27.5 µM (active).
`CC(=O)[C@]1(O)Cc2c(O)c3c(c(O)c2[C@@H](O[C@H]2C[C@H](N)[C@H](O)[C@H](C)O2)C1)C(=O)c1ccccc1C3=O`: the “viability change, negative = cytotoxic” value is 10.4%.
With `COc1c(Br)cc(Br)c(C)c1Br`, the “viability change, negative = cytotoxic” value is 13.3%.

A short description of another assay: qHTS assay to identify small molecule antagonists of the retinoid-related orphan receptor gamma (ROR-gamma) signaling pathway - cell viability counter screen (AID 1159520). Also: potency is read from the fitted curve at half-maximal effect. Particulars: Tet-on RORgamma CHO cells viability, ATP luminescence, 16 h; series mostly up to 92.4 µM; activity, negative = cytotoxicity: at the top concentration. Put shortly:
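Cytotoxicity was read from cellular ATP (CellTiter-Glo luminescence) after 16 hr at 37 C with 1 uM doxycycline induction. The inducer was added 2 hr after compound transfer to Tet-on ROR gamma CHO cells.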
In the case of `CCNc1nc(NC(C)(C)C)nc(OC)n1`, the “activity, negative = cytotoxicity” value is 0.814%.
Regarding `N#Cc1nc(Cl)c(Cl)c(Cl)c1Cl`, the Potency is 1.93 µM (active).
In the case of `Clc1nc(C(Cl)(Cl)Cl)c(Cl)c(Cl)c1Cl`, the Potency is 30.6 µM (active).
Consider `CCN(CC)c1ccc(C=O)c(O)c1`, for which the “activity, negative = cytotoxicity” value is -1.01%.
Take `CN1CCN(CCCN2c3ccccc3Sc3ccc(C(F)(F)F)cc32)CC1`: the “activity, negative = cytotoxicity” value is -18.2% [at 42.5 µM].
The same measure, in the same setting: to `CC(O)(c1ccc(Cl)cc1)c1ccc(Cl)cc1` belongs -29.7%; to `C=C[Si](C)(C)Cl`, 5.94% [at 8.39 µM].
Turning to `CC(=O)CC(N)=O`, the “activity, negative = cytotoxicity” value is 3.78%.
As to `CCCCCCCCCC[N+](C)(CCCCCCCCCC)CCC[Si](OC)(OC)OC`, the Potency is 24.3 µM (active).
Regarding `COc1cc(OC)nc(NC(=O)NS(=O)(=O)Nc2ccccc2C(=O)N(C)C)n1`, the “activity, negative = cytotoxicity” value was -2.85%.
In the case of `Nc1ccc(F)c([N+](=O)[O-])c1`, the “activity, negative = cytotoxicity” value is -4.64%.
Still for that read-out and setting: as for `CC/C=C(\C)C=O`, the figure is 5.94%; as for `Cc1ccc(Cl)c(N)c1Cl`, -7.13%; as for `Brc1cc(Br)cc(Br)c1`, 1.41%.
The same measure, in the same setting: as for `CCCCCCCCCCCCCCCCC(C(=O)O)C(O)(CC(=O)O)C(=O)O` (stereo not drawn), the figure is -6.56% [at 42.5 µM]; as for `SC1CCCCC1`, -3.94%; as for `COc1cc([C@@H]2c3cc4c(cc3[C@@H](O[C@@H]3O[C@@H]5CO[C@@H](C)O[C@H]5[C@H](O)[C@H]3O)[C@H]3COC(=O)[C@H]23)OCO4)cc(OC)c1O`, -6.58%.
On the same count and under the same terms, as for `O=C1CCC/C=C\CCCCCCCCCC1`, the figure is -8.87%.
As to `CN1CCN(c2ccccc2/C=C2\SCCN(c3ccc(Cl)c(Cl)c3)C2=O)CC1`, the Potency is 68.6 µM (active).
With `O=c1[nH]cccc1O`, the “activity, negative = cytotoxicity” value is -1.74%.
With `CCCCCCCCOC(=O)c1cc(O)c(O)c(O)c1`, the Potency is 2.43 µM (active).
For the compound `CCC1(C)C(=O)N(Cl)C(=O)N1Cl` (stereo not drawn), the “activity, negative = cytotoxicity” value was 6.97%.
Turning to `O=C1OC(O)C(C(Cl)Cl)=C1Cl` (stereo not drawn), the Potency is 7.07 µM (active).
As for `C/C(=N\[Si](C)(C)C)O[Si](C)(C)C`, the “activity, negative = cytotoxicity” value was 11%.
As to `CN(C/C=C/c1ccccc1)Cc1cccc2ccccc12`, the “activity, negative = cytotoxicity” value is -7.42% [at 42.5 µM].
Regarding `CCC(=O)OC/C=C(\C)CCC=C(C)C`, the “activity, negative = cytotoxicity” value was -9.76%.
Still for that read-out and setting: to `CN1CCN(CCCN2c3ccccc3Sc3ccc(Cl)cc32)CC1` belongs -10.8% [at 42.5 µM].
For `Oc1ccc(Cl)cc1C1CCCC1`, the “activity, negative = cytotoxicity” value was -8.82%.
As to `CC(=O)[C@]1(O)Cc2c(O)c3c(c(O)c2[C@@H](O[C@H]2C[C@H](N)[C@H](O)[C@H](C)O2)C1)C(=O)c1ccccc1C3=O`, the Potency was 26.6 µM (active).
Turning to `C=CC(=O)O[C@H]1C[C@@H]2CC[C@@]1(C)C2(C)C`, the “activity, negative = cytotoxicity” value is 3.64%.
The same measure, in the same setting: to `N#Cc1ccc(C/C(=N/NC(=O)Nc2ccc(OC(F)(F)F)cc2)c2cccc(C(F)(F)F)c2)cc1` belongs -10.4%.
With `CC(C)(C)C1=CC(=O)C(C(C)(C)C)=CC1=O`, the “activity, negative = cytotoxicity” value is -11.8% [at 42.5 µM].
In the case of `COc1c(Br)cc(Br)c(C)c1Br`, the “activity, negative = cytotoxicity” value is -6.84%.
With `O=C(N[C@H](CO)[C@H](O)c1ccc([N+](=O)[O-])cc1)C(Cl)Cl`, the “activity, negative = cytotoxicity” value was -0.161%.

Source of the values: PubChem BioAssay (Tox21).
